Measles CPE – compounds protecting cells from measles virus cytopathic effect, primary screen, measles RdRp inhibitor project, single point, MLSMR library, absorbance | 140,000 compounds, 1.5% hits | Measles virus-infected cells, CPE protection | AID 841, 2007 | protection (pct of control), % at 4 µM; in the data active means protection mostly above about 24%, no sharp cut-off; inactive means mostly below about 26%
Arbovirus inh – antivirals against arbovirus infection, primary screen, cell-based, full library, 10K replicate subset | arbovirus infection cell-based antiviral screen | inhibition, % at 10 µM | 200,000 compounds, 0.37% hits; in the data active means inhibition above about 30%
HSV replic up – enhancers of HSV replication in host cells, fold increase, host cell viability. HSV replication augmentation in cells. maximum fold increase. 220,000 compounds, 0.005% hits; in the data active means maximum fold increase above about 1.5; inconclusive means no clear call, values can overlap the other calls; tested in PC3 cells
ROMK mod – ROMK potassium channel modulators, primary screen, cell-based, thallium flux, MLSMR library | ATP-sensitive inward rectifier potassium channel 1 (Homo sapiens), P48048 | Tet-inducible ROMK, thallium flux fluorescence; actives lie on both sides | B-score at 10 µM | 130,000 compounds, 2% hits;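 active means signal ratio slope over the read window, or its plate-corrected B-score, at least 3 SD from the plate mean, either direction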;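 further: B-score of the F/F0 ratio slope over 7 to 12 s after thallium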
Target sequence (P48048 whole entry, looked up): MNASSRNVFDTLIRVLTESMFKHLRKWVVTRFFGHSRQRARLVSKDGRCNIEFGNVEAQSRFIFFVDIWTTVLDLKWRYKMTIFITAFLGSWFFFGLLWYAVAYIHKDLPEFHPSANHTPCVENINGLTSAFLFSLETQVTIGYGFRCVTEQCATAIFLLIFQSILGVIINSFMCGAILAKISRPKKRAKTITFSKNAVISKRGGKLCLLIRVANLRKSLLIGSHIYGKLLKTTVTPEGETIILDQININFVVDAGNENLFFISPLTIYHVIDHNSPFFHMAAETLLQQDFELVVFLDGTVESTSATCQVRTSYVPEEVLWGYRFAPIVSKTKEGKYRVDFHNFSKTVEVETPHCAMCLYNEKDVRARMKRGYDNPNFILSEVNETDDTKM
KCC2 mod – KCC2 cotransporter modulators, thallium flux, primary screen, cell-based, HEK293 KCC2, FluoZin-2 fluorescence, MLSMR. B-score of Tl+ flux slope (higher = more flux/activation; lower = inhibition) at 10 µM. Solute carrier family 12 member 5 (Homo sapiens), Q9H2X9. 190,000 compounds, 2.2% hits. KCC2 cells, thallium flux FluoZin-2 fluorescence;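 active means thallium flux slope and its plate-corrected score both differing from the plate sample mean at a set confidence after two filtering rounds, in either direction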;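 further: slope of fluorescence scaled to starting intensity during 10 to 20 s after thallium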
ROMK retest – ROMK channel modulator hit retest, confirmation, cell-based, thallium flux, duplicate, resupplied hits | shares compounds with ROMK mod | normalized thallium flux (F/F0 slope) at 10 µM | fluorescence ratio; hits give low values | 3,000 compounds, 54% hits;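 active means Flux at 10 µM at least 3 SD below or above vehicle control mean in one or both replicates; inconclusive means no clear call, values can overlap the other calls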
Hits are given with their value. Sampled rows, rich in hits. Any-hit rate of the full collection: about 4%.

Results for COc1ccc(CN(CC2CCC(C(=O)O)CC2)C(=S)Nc2cc(C)ccc2C)cc1 (stereo unspecified) ?
Arbovirus inh: inactive; HSV replic up: inactive; ROMK mod: inactive; KCC2 mod: inactive

Results for O=C(CN1CCC(O)(c2cccc(F)c2)CC1)NCCc1c[nH]c2ccccc12 ?
HSV replic up: inactive; KCC2 mod: inactive

Results for O=C(CN1CCN(c2ccc([N+](=O)[O-])cc2)CC1)Nc1ccccn1 ?
Measles CPE: inactive; Arbovirus inh: inactive; HSV replic up: inactive; ROMK mod: -3.2; ROMK retest: 0.054

How did COCCCNC(=O)Cn1nc(-c2ccccc2OC)ccc1=O do in these assays?
Measles CPE: inactive; Arbovirus inh: inactive; KCC2 mod: inactive

What do the screens show for `O=[N+]([O-])c1cc(-c2ncccn2)c([N+](=O)[O-])s1`?
Measles CPE: inactive; Arbovirus inh: inactive; HSV replic up: inactive; ROMK mod: inactive; KCC2 mod: inactive; ROMK retest: 0.06

How did CC(=O)Nc1ccc(S(=O)(=O)NCCC(=O)NCCc2ccc(F)cc2)cc1 do in these assays?
Measles CPE: inactive; Arbovirus inh: inactive; HSV replic up: inactive; KCC2 mod: inactive; ROMK retest: inactive

What do the screens show for `COc1ccc(S(=O)(=O)c2cnc3ccc(OC)cc3c2N2CCC3(CC2)OCCO3)cc1`?
Measles CPE: inactive; Arbovirus inh: inactive; HSV replic up: inactive; KCC2 mod: inactive; ROMK retest: 0.05

How did CC(=O)Nc1sc(N/N=C/c2ccccc2)nc1-c1ccc(C)cc1 do in these assays?
HSV replic up: inactive; KCC2 mod: inactive; ROMK retest: inactive

Results for OCCNCCCOc1ccc(Cl)cc1Br ?
Measles CPE: inactive; Arbovirus inh: inactive; HSV replic up: inactive; KCC2 mod: inactive

Results for O=C(/C=C/c1ccc([N+](=O)[O-])cc1)NCCSc1ccccc1 ?
Measles CPE: inactive; Arbovirus inh: inactive; HSV replic up: inactive; ROMK retest: inconclusive

What do the screens show for `Cc1nc2cc(NCc3nc4ccccc4n3Cc3ccccc3)ccc2n1C`?
Measles CPE: inactive; Arbovirus inh: inactive; ROMK mod: -5.2; ROMK retest: 0.0607

What do the screens show for `CCOC(=O)c1c(C)oc2ccc(NS(=O)(=O)c3ccc4c5c(cccc35)C(=O)N4)cc12`?
Measles CPE: inactive; Arbovirus inh: inactive; HSV replic up: inactive; ROMK mod: -2.96; KCC2 mod: inactive; ROMK retest: inactive

How did Cc1noc(C)c1COc1ccc(CC(=O)NCc2ccccc2)cc1 do in these assays?
Arbovirus inh: inactive; HSV replic up: inactive; ROMK mod: 3.1; KCC2 mod: inactive; ROMK retest: 0.1

How did Cc1cc(Cl)c(OCCCNCc2ccccc2)c(Br)c1 do in these assays?
Measles CPE: inactive; Arbovirus inh: inactive; HSV replic up: inactive; ROMK mod: -5.2; KCC2 mod: inactive; ROMK retest: 0.053

How did COCCNC(=S)Nc1ccccc1[N+](=O)[O-] do in these assays?
Arbovirus inh: inactive; HSV replic up: inactive; ROMK mod: inactive; KCC2 mod: inactive

What do the screens show for `CC(C)c1ccc(NC(=O)C(=O)C2C(=O)Nc3ccccc32)cc1` (stereo unspecified)?
Arbovirus inh: inactive; HSV replic up: inactive; ROMK mod: inactive

How did COc1ccc(-n2cc(CNCCc3cnc[nH]3)c(-c3cccc(F)c3)n2)cc1 do in these assays?
Arbovirus inh: inactive; HSV replic up: inactive; ROMK mod: -1.9; ROMK retest: 0.061

Results for Cn1nc(C(F)(F)F)c(C#N)c1N1CCN(c2ccccc2)CC1 ?
Measles CPE: inactive; Arbovirus inh: inactive; HSV replic up: inactive; ROMK mod: -3.1; KCC2 mod: inactive; ROMK retest: 0.063

What do the screens show for `COc1cc(-c2cc(-c3ccc(O)cc3)nc(N)c2C#N)ccc1O`?
Arbovirus inh: inactive; HSV replic up: inactive; ROMK mod: 4.2; KCC2 mod: inactive; ROMK retest: inactive

How did CC(C(=O)OCC(=O)Nc1cccc(S(=O)(=O)N2CCOCC2)c1)N1C(=O)c2ccccc2C1=O (stereo unspecified) do in these assays?
Arbovirus inh: inactive; HSV replic up: inactive; ROMK mod: inactive; KCC2 mod: inactive

Assay outcomes deposited in PubChem BioAssay by several laboratories.
